T cruzi growth-1 – blocks T. cruzi growth in NIH3T3 culture. inhibition, % at 8.34 µM. 77,000 compounds, 5.9% hits. T. cruzi beta-gal in NIH3T3, GalScreen luminescence, 90 h. AID 624255;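 active = mean inhibition above about 93%, with at least 55% of replicates each passing it, limit read from the data, passing the limit was not always enough; inconclusive = only one of those two conditions holds; inactive = neither condition holds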
Pf Dd2 growth – blocks growth of Plasmodium falciparum Dd2 parasites | activity change, % at 10 µM | AID 1159554 | P. falciparum Dd2 growth, SYBR Green, 72 h; active compounds read low | 94,000 compounds, 2.3% hits; in the data active = activity change below about -80%; inconclusive = no clear call, values can overlap the other calls
C diff growth – blocks growth of Clostridium difficile | Clostridium difficile clinical isolate growth, OD600, 24 h; active compounds read low | growth activity, negative = inhibition, % at 16 µg/mL (by protocol) | 86,000 compounds, 0.25% hits | AID 1259249;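 active = mean growth activity at or below -80% and every replicate also at or below -80%; inconclusive = mean at or below -80% but some replicate above -80%; inactive = mean growth activity above -80%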;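 note: 0% = DMSO wells and -100% = levofloxacin 16 µg/mL wells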
T cruzi growth-2 – inhibitors of T. cruzi proliferation; AID 651739; shares compounds with T cruzi growth-1; inhibition, % at 8.35 µM; 5,600 compounds, 72% hits; T. cruzi beta-gal in NIH3T3, GalScreen luminescence, 90 h;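 active = mean replicate inhibition above about 95% and at least 55% of replicates individually reaching it, limit read from the data; inconclusive = only one of the two criteria is met; inactive = neither criterion is met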
T cruzi growth-3 – inhibitors of T. cruzi proliferation; shares compounds with T cruzi growth-1; T. cruzi beta-gal in NIH3T3, GalScreen luminescence, 90 h; inhibition, % at 2.09 µM; 5,600 compounds, 21% hits;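 active = mean inhibition above about 95%, with at least 55% of replicates also reaching it, limit read from the data; inconclusive = meets just one of the two conditions; inactive = meets neither condition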;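 note: plate controls were neutral control median for no effect and positive control median for full effect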
3T3 cytotox – kills mouse NIH/3T3 fibroblasts; shares compounds with T cruzi growth-1; NIH/3T3 viability, CellTiter-Glo ATP luminescence, 90 h; cytotoxicity (signal decrease), % at 8.35 µM; 5,600 compounds, 14% hits;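 active = mean signal decrease across replicates above about 35% based on untreated-well scatter, with enough replicates individually passing, limit read from the data; inconclusive = no rule stated though some were filed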;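 note: 0% = median of neutral control wells and 100% = median of positive control wells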
NIH3T3 tox 2 – cytotoxicity in mouse NIH/3T3 fibroblasts; shares compounds with T cruzi growth-1; NIH/3T3 viability, CellTiter-Glo ATP luminescence, 90 h; inhibition, % at 24.9 µM; 5,600 compounds, 56% hits;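 active = mean loss of cell viability signal at or above a set limit, and enough replicates individually reaching it; inconclusive = meets only the mean limit or only the replicate share; inactive = meets neither condition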;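 note: 0% = median of neutral control wells and 100% = median of positive control wells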
An asterisk follows results filed as active; u = inconclusive; x = no result given. Rows were chosen to be rich in hits. Some 6.8% of all compounds tested hit in one or more screens of this group.

SMILES | T cruzi growth-1 | Pf Dd2 growth | C diff growth | T cruzi growth-2 | T cruzi growth-3 | 3T3 cytotox | NIH3T3 tox 2
COc1ccc(S(=O)(=O)N2CCCCN3[C@H](CO)[C@@H](c4ccc(C#CC(C)C)cc4)[C@@H]3C2)cc1 | 96* | -17 | 1 | 101* | 75 | 21 | 20
Cc1ccc(S(=O)(=O)Nc2ccc3c(c2)C(=O)N([C@@H](C)CO)C[C@@H](C)[C@H](CN(C)S(=O)(=O)c2cccs2)OCCCC[C@H](C)O3)cc1 | x | x | -8 | x | x | x | x
COc1ccc(S(=O)(=O)Nc2ccc3c(c2)C(=O)N([C@@H](C)CO)C[C@H](C)[C@H](CN(C)S(=O)(=O)c2cccs2)OCCCC[C@@H](C)O3)cc1 | 76 | -39 | -6 | x | x | x | x
COc1ccc(S(=O)(=O)N[C@H]2C=C[C@H](CC(=O)N3CCC(Cc4ccccc4)CC3)O[C@H]2CO)cc1 | 25 | -29 | -7 | x | x | x | x
C/C=C/c1ccc([C@H]2[C@@H](CO)N3C(=O)CN(Cc4ccc(C(=O)OC)cc4)C[C@H]23)cc1 | x | 0 | -3 | x | x | x | x
COc1ccc2c3c(n(C)c2c1)[C@H](CO)N(C(=O)Nc1ccc(F)cc1)CC31CN(C)C1 | x | -77 | -7 | x | x | x | x
C[C@@H]1CN([C@@H](C)CO)S(=O)(=O)c2ccc(C#Cc3ccccc3)cc2O[C@H]1CN(C)C(=O)CN(C)C | 102* | -67 | 0 | 100* | 60 | 7 | 103*
CC(C)C#Cc1ccc2c(c1)O[C@@H](CN(C)C(=O)c1ccncc1)[C@@H](C)CN([C@H](C)CO)S2(=O)=O | 107* | -11 | 1 | 102* | u | 27 | 42*
O=S(=O)(c1ccccc1)N1CC[C@@H]2[C@H](CO)Nc3ccc(-c4ccccc4F)cc3[C@@H]21 | 109* | 27 | 66 | 90 | 97* | 23 | 52*
CCCC#Cc1ccc2c(c1)O[C@@H](CN(C)C(=O)C1CCCCC1)[C@H](C)CN([C@H](C)CO)S2(=O)=O | 68 | -63 | 32 | x | x | x | x
N#Cc1ccc(-c2ccc([C@H]3[C@H](CO)N4CCCCN(C(=O)Nc5ccc(F)cc5)C[C@@H]34)cc2)cc1 | 51 | -15 | 34 | x | x | x | x
Cc1noc(C)c1NC(=O)N[C@@H]1CC[C@H](CCNC(=O)C2CCC2)O[C@H]1CO | x | -34 | 1 | x | x | x | x
C/C=C/c1ccc([C@@H]2[C@H](CO)N(C(C)=O)C23CN(C(=O)c2cnccn2)C3)cc1 | x | -2 | 19 | x | x | x | x
COc1ccc(NC(=O)N(C)C[C@@H]2Oc3c(NS(C)(=O)=O)cccc3C(=O)N([C@@H](C)CO)C[C@H]2C)cc1 | -14 | 27 | -4 | x | x | x | x
C[C@@H]1CN([C@@H](C)CO)C(=O)c2cccc(NC(=O)CCCCCC(=O)Nc3ccccc3N)c2O[C@@H]1CN(C)Cc1ccncc1 | x | -2 | 10 | x | x | x | x
C[C@H]1CN([C@@H](C)CO)S(=O)(=O)c2ccc(C#Cc3cccnc3)cc2O[C@H]1CN(C)C(=O)Nc1ccc2c(c1)OCO2 | 102* | u | -1 | 64 | 43 | 8 | 11
COCC#Cc1ccc2c(c1)O[C@H](CN(C)C(=O)c1ccccc1)[C@@H](C)CN([C@H](C)CO)S2(=O)=O | 31 | -46 | -3 | x | x | x | x
C[C@@H]1CCCCO[C@H](CN(C)Cc2ccc3c(c2)OCO3)[C@@H](C)CN([C@H](C)CO)C(=O)c2cc(NC(=O)Nc3ccc4c(c3)OCO4)ccc2O1 | u | 10 | x | 110* | -16 | -14 | 3
O=C(C[C@H]1C=C[C@H](NS(=O)(=O)c2ccc(F)cc2)[C@@H](CO)O1)NC1CCC1 | x | -10 | -1 | x | x | x | x
C[C@H]1CN([C@@H](C)CO)S(=O)(=O)c2ccc(-c3cccnc3)cc2O[C@@H]1CN(C)Cc1ccncc1 | u | -2 | -2 | 101* | 63 | 12 | 28*
COc1ccc(NC(=O)N2CCCCN3[C@H](C2)[C@@H](c2ccc(C#Cc4ccccn4)cc2)[C@@H]3CO)cc1 | 103* | -16 | -1 | 103* | 94 | 9 | 38*
CC(C)C(=O)Nc1ccc2c(c1)C(=O)N(C)[C@H]1CC[C@H](CC(=O)Nc3ccccc3F)O[C@@H]1CO2 | -43 | 15 | 3 | x | x | x | x
CO[C@@H]1CN(C)C(=O)c2cc(NC(=O)Cc3ccccc3)ccc2OC[C@@H](C)N(C(=O)c2ccccc2F)C[C@@H]1C | -95 | -50 | x | x | x | x | x
Cc1ccccc1S(=O)(=O)N1CCCCN2[C@H](CO)[C@@H](c3ccc(C#CCN(C)C)cc3)[C@@H]2C1 | 30 | -17 | -12 | x | x | x | x
CCCNC(=O)N1[C@H](CO)[C@@H](c2ccc(-c3cccc(OC)c3)cc2)[C@@H]1C#N | 86 | -21 | -2 | x | x | x | x
SMILES | T cruzi growth-1 | Pf Dd2 growth | C diff growth | T cruzi growth-2 | T cruzi growth-3 | 3T3 cytotox | NIH3T3 tox 2
C[C@@H]1CN([C@@H](C)CO)C(=O)c2cc(/C=C/c3ccccc3)cnc2O[C@H]1CN(C)C(=O)Nc1ccccc1F | 126* | -51 | -11 | 108* | 105* | -3 | 17
COCC#Cc1ccc([C@@H]2[C@@H](CO)N3CCCCN(S(=O)(=O)c4ccc(OC)cc4)C[C@@H]23)cc1 | 72 | -51 | -4 | x | x | x | x
COc1ccccc1C#Cc1ccc([C@@H]2[C@H](C#N)N(C(=O)C3CC3)[C@H]2CO)cc1 | 88 | -35 | 6 | x | x | x | x
C[C@@H](NC(=O)[C@@H]1[C@@H](CO)[C@@H]2Cn3c(cccc3=O)[C@H]1N2Cc1ccncc1)c1ccccc1 | -1 | 3 | 3 | x | x | x | x
C[C@@H]1CN([C@H](C)CO)S(=O)(=O)c2ccc(C#Cc3ccncc3)cc2O[C@H]1CN(C)C(=O)C1CC1 | 80 | -33 | x | x | x | x | x
C[C@H]1CN([C@@H](C)CO)S(=O)(=O)c2ccc(C#CC3CC3)cc2O[C@H]1CN(C)C(=O)c1ccncc1 | 110* | -49 | -10 | 96* | 81 | 13 | 30*
C[C@H](CO)N1C[C@H](C)[C@H](CN(C)Cc2ccccc2)Oc2ccc(NC(=O)Nc3cccc4ccccc34)cc2CC1=O | 73 | -46 | 2 | x | x | x | x
